{
  "source": "the supplement of paper PMC10720658",
  "note": "± gives the standard deviation of the averaged measurements.",
  "data": [
    {"tested_on": "AEK1 (Tb927.3.2440)", "experiment": "percent reduction in TR-FRET probe signal relative to DMSO control; higher = stronger displacement of ATP-site probe (binding)", "conditions": "1 µM; incubation time 1 h", "units": {"percent reduction in TR-FRET probe signal": "%"}, "values": [
      {"smiles": "Cc1c[nH]c2nc(Nc3ccc(N4CCN(C)CC4)c(F)c3)nc(-c3cccc(CC#N)c3)c12", "percent reduction in TR-FRET probe signal": "56.3 ± 2"},
      {"smiles": "Cc1ccc(-c2nn(C(C)(C)C)c3ncnc(N)c23)cc1", "percent reduction in TR-FRET probe signal": "-1.9 ± 8.7"},
      {"smiles": "COC(=O)c1ccc2c(c1)NC(=O)/C2=C(\\Nc1ccc(N(C)C(=O)CN2CCN(C)CC2)cc1)c1ccccc1", "note": "[Nintedanib (BIBF 1120)]", "percent reduction in TR-FRET probe signal": "9.58 ± 14"},
      {"smiles": "Cc1c[nH]c(-c2cnc(NCCNc3ccc(C#N)cn3)nc2-c2ccc(Cl)cc2Cl)n1", "percent reduction in TR-FRET probe signal": "2.8 ± 12"},
      {"smiles": "CN(c1ncccc1CNc1nc(Nc2ccc3c(c2)CC(=O)N3)ncc1C(F)(F)F)S(C)(=O)=O.O=S(=O)(O)c1ccccc1", "percent reduction in TR-FRET probe signal": "37.1 ± 14"},
      {"smiles": "Cc1[nH]c2ccccc2c1C1=C(NCCc2ccc(F)cc2)C(=O)N(C)C1=O", "percent reduction in TR-FRET probe signal": "8.32 ± 10"},
      {"smiles": "CNCc1ccc(-c2cc(-c3nc(-c4ccc(S(=O)(=O)C(C)C)cc4)cnc3N)on2)cc1", "percent reduction in TR-FRET probe signal": "0.147 ± 8.7"},
      {"smiles": "CCOc1cc(N2CCC(O)CC2)ccc1Nc1ncc2c(n1)N(C)c1ccccc1C(=O)N2C", "percent reduction in TR-FRET probe signal": "-8.09 ± 7.7"},
      {"smiles": "Cc1nc(Nc2n[nH]c3c2CN(C(=O)N[C@H](CN(C)C)c2ccccc2)C3(C)C)c2sccc2n1", "percent reduction in TR-FRET probe signal": "61.8 ± 9.6"},
      {"smiles": "Cn1cc(C=C2C(=O)Nc3cccnc32)c2ccccc21", "percent reduction in TR-FRET probe signal": "-3.06 ± 6"},
      {"smiles": "Nc1nc(N)c(N=O)c(OCC2CCCCC2)n1", "percent reduction in TR-FRET probe signal": "-2.92 ± 9"},
      {"smiles": "CNC(=O)c1cc(Oc2ccc3nc(N[C@@H]4CCCC[C@H]4O)sc3c2)ccn1", "percent reduction in TR-FRET probe signal": "-6.41 ± 1.1"},
      {"smiles": "Cn1cnc2c(F)c(Nc3ccc(Br)cc3Cl)c(C(=O)NOCCO)cc21", "note": "[Selumetinib (AZD6244)]", "percent reduction in TR-FRET probe signal": "11.4 ± 34"},
      {"smiles": "C#Cc1cccc(Nc2ncnc3cc(OCCOC)c(OCCO)cc23)c1.Cl", "percent reduction in TR-FRET probe signal": "-0.453 ± 12"},
      {"smiles": "CNC(=O)c1cc(Oc2ccc(NC(=O)Nc3cc(C(C)(C)C)nn3-c3ccc4ncccc4c3)c(F)c2)ccn1", "note": "[DCC-2036 (Rebastinib)]", "percent reduction in TR-FRET probe signal": "21.5 ± 15"},
      {"smiles": "CCCNC(=O)Nc1ccc(Oc2ncnc3cc(OC)c(OC)cc23)cc1Cl", "percent reduction in TR-FRET probe signal": "-3.67 ± 12"},
      {"smiles": "CS(=O)(=O)O.N#CC1(c2ccc(NC(=O)c3cccnc3NCc3ccncc3)cc2)CCCC1", "note": "[Apatinib]", "percent reduction in TR-FRET probe signal": "-2.66 ± 9.6"},
      {"smiles": "CS(=O)(=O)N1CCN(Cc2cc3nc(-c4cccc5[nH]ncc45)nc(N4CCOCC4)c3s2)CC1", "percent reduction in TR-FRET probe signal": "4.23 ± 8.1"},
      {"smiles": "Cc1nc(NC(=O)N2CCC[C@H]2C(N)=O)sc1-c1ccnc(C(C)(C)C(F)(F)F)c1", "percent reduction in TR-FRET probe signal": "0.68 ± 7.1"},
      {"smiles": "C[C@@H](NC(=O)c1ncnc(N)c1Cl)c1ncc(C(=O)Nc2cc(C(F)(F)F)c(Cl)cn2)s1", "percent reduction in TR-FRET probe signal": "-3.59 ± 11"},
      {"smiles": "CC(C)(C)c1cc(NC(=O)Nc2ccc(-c3cn4c(n3)sc3cc(OCCN5CCOCC5)ccc34)cc2)no1", "note": "[Quizartinib (AC220)]", "percent reduction in TR-FRET probe signal": "9.26 ± 2.9"},
      {"smiles": "CC[C@@H]1C(=O)N(C)c2cnc(Nc3ccc(C(=O)N[C@H]4CC[C@H](N5CCN(CC6CC6)CC5)CC4)cc3OC)nc2N1C(C)C", "note": "[Volasertib (BI 6727)]", "percent reduction in TR-FRET probe signal": "4.92 ± 1.3"},
      {"smiles": "CC(C)c1cnn2c(NCc3ccccc3)cc(NCCCCCCN)nc12.Cl", "percent reduction in TR-FRET probe signal": "-3.89 ± 4.8"},
      {"smiles": "Cn1cc(-c2ccc3nnc(C(F)(F)c4ccc5ncccc5c4)n3n2)cn1", "percent reduction in TR-FRET probe signal": "-0.537 ± 18"},
      {"smiles": "COc1ccc(Cl)cc1NC(=O)Nc1cc(C)nc2ccccc12", "percent reduction in TR-FRET probe signal": "-2.86 ± 7.3"}
    ]}
  ]
}
